Results from ChEMBL document CHEMBL2218924, “A broad activity screen in support of a chemogenomic map for kinase signalling research and drug discovery” (Biochem J, 2013).

Experiments:
[1] = molecular target: T1, Ephrin type-A receptor 3 (Homo sapiens) (UniProt P29320); conditions: at 10 µM
T1 sequence (whole entry): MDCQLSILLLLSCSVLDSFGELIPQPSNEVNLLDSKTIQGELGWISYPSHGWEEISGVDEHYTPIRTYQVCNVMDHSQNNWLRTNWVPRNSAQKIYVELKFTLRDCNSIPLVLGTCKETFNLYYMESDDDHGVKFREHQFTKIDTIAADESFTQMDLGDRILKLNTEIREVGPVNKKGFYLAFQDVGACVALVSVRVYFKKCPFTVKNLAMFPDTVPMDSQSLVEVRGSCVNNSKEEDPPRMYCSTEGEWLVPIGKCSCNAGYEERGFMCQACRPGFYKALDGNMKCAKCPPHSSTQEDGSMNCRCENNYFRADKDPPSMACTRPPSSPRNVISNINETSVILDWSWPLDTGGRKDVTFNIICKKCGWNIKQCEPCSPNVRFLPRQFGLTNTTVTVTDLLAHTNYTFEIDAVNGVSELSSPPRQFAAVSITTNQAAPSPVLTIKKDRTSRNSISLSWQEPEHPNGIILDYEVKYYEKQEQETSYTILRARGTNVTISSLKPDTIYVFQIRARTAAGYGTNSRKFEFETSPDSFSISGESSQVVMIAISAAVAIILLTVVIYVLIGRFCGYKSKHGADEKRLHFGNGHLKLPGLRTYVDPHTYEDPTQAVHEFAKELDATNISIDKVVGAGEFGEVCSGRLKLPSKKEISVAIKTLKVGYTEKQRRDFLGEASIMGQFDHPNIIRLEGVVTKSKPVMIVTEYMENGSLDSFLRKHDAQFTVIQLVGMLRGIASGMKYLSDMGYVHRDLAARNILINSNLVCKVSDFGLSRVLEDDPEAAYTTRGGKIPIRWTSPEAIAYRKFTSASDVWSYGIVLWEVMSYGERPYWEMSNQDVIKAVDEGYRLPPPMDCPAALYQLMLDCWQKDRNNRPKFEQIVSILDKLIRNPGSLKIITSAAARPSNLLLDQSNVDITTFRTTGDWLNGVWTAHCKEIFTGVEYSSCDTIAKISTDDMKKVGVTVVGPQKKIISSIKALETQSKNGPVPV

[2] = molecular target: Ephrin type-A receptor 4 (Homo sapiens) (UniProt P54764); conditions: at 1 µM
Sequence of Ephrin type-A receptor 4 (Homo sapiens) (P54764 whole entry): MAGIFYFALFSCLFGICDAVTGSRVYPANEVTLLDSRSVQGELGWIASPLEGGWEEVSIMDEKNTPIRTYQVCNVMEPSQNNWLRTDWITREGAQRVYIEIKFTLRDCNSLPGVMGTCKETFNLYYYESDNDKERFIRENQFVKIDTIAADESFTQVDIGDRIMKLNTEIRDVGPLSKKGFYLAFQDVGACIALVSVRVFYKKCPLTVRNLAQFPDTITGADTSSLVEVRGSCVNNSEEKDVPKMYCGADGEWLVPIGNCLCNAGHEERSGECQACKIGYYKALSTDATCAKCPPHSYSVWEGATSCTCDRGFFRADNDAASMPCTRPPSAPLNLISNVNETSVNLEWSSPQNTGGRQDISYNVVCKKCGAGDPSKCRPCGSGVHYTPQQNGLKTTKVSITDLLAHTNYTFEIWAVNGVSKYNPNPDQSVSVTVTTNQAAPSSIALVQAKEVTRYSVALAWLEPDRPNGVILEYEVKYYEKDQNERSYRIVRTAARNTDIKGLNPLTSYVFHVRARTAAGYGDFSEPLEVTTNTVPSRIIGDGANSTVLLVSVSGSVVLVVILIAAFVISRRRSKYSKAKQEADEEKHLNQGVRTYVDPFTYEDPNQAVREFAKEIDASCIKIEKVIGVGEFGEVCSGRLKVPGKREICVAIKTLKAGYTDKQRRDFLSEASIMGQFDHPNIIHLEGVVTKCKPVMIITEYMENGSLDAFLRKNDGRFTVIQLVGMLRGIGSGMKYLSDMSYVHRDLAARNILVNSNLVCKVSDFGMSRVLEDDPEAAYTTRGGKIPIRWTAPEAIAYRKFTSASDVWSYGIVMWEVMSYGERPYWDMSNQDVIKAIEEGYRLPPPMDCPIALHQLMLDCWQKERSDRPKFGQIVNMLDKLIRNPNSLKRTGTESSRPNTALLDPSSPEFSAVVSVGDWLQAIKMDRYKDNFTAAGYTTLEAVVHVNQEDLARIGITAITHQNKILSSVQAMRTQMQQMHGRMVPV

[3] = molecular target: Ephrin type-A receptor 4 (Homo sapiens) (UniProt P54764); conditions: at 10 µM
[4] = molecular target: Ephrin type-A receptor 5 (Homo sapiens) (UniProt P54756); conditions: at 1 µM
Sequence of Ephrin type-A receptor 5 (Homo sapiens) (P54756 whole entry): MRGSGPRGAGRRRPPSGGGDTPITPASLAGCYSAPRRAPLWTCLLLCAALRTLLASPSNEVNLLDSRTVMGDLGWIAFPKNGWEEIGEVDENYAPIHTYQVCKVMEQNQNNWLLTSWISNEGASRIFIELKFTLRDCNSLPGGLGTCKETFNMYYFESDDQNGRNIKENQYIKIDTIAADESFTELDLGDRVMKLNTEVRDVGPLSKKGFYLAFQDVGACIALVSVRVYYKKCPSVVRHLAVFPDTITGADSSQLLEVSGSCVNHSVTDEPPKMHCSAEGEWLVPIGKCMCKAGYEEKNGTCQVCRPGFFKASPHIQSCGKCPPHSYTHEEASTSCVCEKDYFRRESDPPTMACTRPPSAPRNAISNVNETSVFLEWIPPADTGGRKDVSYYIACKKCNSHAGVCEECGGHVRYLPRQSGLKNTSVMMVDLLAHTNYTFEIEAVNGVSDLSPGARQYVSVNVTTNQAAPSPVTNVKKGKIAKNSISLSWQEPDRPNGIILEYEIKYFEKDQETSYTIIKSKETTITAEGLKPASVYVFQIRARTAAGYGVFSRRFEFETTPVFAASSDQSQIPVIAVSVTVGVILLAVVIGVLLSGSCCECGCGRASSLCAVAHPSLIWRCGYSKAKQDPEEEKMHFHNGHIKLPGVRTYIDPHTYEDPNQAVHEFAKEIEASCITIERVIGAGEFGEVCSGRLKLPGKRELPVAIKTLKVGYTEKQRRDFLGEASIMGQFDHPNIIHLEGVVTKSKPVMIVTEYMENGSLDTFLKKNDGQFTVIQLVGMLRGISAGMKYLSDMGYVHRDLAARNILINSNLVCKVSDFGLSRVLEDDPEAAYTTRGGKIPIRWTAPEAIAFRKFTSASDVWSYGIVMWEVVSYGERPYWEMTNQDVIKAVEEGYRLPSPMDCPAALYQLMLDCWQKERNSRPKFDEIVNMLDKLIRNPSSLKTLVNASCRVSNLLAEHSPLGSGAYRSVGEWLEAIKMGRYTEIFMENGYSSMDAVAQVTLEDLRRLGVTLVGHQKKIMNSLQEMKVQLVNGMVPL

[5] = molecular target: Ephrin type-A receptor 5 (Homo sapiens) (UniProt P54756); conditions: at 10 µM
[6] = molecular target: Ephrin type-A receptor 7 (Homo sapiens) (UniProt Q15375); conditions: at 1 µM
[7] = molecular target: T2, Ephrin type-A receptor 8 (Homo sapiens) (UniProt P29322); conditions: at 10 µM
T2 sequence (whole entry): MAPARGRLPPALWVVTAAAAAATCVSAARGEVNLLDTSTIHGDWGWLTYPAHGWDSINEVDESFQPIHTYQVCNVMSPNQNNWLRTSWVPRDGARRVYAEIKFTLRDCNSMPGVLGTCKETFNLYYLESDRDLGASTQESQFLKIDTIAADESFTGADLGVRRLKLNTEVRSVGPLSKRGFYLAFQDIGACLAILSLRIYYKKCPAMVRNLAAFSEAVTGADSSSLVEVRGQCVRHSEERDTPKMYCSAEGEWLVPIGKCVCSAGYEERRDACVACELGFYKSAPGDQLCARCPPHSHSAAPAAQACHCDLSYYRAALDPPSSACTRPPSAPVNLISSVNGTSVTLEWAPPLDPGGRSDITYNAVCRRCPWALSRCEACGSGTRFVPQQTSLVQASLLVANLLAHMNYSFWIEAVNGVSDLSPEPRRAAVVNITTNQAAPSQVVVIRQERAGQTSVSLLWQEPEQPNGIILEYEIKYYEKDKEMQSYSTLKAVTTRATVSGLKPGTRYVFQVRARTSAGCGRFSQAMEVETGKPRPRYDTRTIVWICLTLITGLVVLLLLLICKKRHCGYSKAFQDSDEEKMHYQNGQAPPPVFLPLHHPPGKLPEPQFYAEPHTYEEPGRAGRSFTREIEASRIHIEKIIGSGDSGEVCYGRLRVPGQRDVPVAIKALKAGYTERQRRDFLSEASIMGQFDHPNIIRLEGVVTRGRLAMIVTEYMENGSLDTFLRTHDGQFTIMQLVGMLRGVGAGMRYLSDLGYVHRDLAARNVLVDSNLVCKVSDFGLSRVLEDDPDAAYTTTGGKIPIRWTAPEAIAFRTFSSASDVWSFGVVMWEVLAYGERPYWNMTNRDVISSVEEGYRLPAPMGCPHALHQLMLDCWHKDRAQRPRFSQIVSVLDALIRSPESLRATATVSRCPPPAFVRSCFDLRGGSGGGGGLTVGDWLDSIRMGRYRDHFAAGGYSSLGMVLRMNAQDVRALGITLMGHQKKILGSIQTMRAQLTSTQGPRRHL

[8] = molecular target: T3, Ephrin type-B receptor 2 (Homo sapiens) (UniProt P29323); conditions: at 10 µM
T3 sequence (whole entry): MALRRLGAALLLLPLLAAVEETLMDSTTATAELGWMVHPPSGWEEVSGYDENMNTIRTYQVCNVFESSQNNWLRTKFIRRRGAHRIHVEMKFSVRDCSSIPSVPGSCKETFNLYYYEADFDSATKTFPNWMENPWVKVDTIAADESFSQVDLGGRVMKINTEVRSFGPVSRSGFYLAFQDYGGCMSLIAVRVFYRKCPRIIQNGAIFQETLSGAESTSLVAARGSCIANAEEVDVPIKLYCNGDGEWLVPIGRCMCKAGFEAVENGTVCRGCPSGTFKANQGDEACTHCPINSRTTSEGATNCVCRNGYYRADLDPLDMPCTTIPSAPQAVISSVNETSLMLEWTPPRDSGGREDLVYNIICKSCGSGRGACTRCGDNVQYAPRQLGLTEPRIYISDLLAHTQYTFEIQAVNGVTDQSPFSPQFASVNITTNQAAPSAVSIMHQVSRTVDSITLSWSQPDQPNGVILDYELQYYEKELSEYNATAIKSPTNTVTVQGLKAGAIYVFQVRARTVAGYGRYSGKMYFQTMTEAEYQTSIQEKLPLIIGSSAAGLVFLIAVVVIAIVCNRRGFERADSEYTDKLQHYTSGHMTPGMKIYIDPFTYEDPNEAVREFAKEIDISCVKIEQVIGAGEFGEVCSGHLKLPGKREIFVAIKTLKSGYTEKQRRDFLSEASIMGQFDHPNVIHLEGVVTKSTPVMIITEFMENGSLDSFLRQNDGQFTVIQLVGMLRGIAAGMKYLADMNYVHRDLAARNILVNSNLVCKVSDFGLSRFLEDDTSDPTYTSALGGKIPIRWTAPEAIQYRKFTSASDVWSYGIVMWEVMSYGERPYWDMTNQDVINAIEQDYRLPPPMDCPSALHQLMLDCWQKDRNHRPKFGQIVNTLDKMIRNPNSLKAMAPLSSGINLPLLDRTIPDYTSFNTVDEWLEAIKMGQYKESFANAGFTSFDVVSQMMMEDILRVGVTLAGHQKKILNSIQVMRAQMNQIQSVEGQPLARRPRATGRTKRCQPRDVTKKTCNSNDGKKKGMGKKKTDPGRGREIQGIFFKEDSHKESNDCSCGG

[9] = molecular target: T4, Ephrin type-B receptor 3 (Homo sapiens) (UniProt P54753); conditions: at 1 µM
T4 sequence (whole entry): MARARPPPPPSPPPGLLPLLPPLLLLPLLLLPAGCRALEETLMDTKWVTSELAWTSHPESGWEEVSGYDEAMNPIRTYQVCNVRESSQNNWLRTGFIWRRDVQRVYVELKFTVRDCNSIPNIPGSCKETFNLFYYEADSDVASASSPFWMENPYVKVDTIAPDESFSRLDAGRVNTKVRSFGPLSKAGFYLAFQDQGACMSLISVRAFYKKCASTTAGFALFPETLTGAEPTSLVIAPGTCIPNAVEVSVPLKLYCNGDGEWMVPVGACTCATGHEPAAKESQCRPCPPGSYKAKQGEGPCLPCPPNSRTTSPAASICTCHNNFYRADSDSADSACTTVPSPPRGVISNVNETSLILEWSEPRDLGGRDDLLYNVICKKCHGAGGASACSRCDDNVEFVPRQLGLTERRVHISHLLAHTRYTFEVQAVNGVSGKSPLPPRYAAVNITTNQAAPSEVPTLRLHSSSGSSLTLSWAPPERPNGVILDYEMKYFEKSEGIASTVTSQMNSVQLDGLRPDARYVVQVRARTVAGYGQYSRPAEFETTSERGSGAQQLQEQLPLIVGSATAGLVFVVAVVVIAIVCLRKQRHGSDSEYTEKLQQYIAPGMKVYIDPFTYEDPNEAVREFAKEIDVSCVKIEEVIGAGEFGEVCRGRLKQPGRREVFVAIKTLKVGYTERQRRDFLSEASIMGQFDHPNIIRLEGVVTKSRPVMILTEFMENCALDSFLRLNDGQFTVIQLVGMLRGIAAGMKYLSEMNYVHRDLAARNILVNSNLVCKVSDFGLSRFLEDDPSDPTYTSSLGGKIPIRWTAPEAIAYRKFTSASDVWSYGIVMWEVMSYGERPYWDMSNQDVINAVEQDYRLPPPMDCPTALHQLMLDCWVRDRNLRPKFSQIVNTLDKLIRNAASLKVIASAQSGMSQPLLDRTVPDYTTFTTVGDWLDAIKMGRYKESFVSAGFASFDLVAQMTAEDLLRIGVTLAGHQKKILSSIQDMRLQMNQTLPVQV

[10] = molecular target: T4, Ephrin type-B receptor 3 (Homo sapiens); conditions: at 10 µM
[11] = molecular target: T5, Ephrin type-B receptor 4 (Homo sapiens) (UniProt P54760); conditions: at 1 µM
T5 sequence (whole entry): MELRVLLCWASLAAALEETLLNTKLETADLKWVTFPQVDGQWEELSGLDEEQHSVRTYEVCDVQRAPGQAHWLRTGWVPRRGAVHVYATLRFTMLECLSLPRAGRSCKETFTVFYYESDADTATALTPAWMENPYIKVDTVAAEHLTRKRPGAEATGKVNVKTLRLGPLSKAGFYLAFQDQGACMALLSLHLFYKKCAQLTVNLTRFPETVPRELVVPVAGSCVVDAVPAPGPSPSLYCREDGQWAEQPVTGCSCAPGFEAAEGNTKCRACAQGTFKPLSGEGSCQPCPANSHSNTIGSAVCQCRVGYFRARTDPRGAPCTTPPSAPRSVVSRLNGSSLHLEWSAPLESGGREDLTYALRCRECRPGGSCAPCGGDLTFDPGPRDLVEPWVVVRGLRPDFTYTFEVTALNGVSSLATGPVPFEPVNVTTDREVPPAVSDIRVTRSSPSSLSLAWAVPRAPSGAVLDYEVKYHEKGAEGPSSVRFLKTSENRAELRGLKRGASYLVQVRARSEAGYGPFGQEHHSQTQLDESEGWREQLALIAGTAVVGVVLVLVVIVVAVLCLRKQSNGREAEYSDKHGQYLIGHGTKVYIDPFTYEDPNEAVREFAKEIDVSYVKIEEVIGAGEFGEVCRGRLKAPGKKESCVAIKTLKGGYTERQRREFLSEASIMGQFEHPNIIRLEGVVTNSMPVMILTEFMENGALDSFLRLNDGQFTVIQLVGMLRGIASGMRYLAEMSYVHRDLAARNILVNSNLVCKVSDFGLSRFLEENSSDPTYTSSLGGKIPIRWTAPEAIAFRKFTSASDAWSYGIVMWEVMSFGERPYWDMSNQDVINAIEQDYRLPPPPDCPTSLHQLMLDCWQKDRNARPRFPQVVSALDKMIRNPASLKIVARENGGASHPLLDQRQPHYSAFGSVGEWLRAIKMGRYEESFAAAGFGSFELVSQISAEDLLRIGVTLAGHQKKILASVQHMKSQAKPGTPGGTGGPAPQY

[12] = molecular target: T5, Ephrin type-B receptor 4 (Homo sapiens); conditions: at 10 µM
[13] = molecular target: Receptor tyrosine-protein kinase erbB-4 (Homo sapiens) (UniProt Q15303); conditions: at 1 µM
Sequence of Receptor tyrosine-protein kinase erbB-4 (Homo sapiens) (Q15303 whole entry): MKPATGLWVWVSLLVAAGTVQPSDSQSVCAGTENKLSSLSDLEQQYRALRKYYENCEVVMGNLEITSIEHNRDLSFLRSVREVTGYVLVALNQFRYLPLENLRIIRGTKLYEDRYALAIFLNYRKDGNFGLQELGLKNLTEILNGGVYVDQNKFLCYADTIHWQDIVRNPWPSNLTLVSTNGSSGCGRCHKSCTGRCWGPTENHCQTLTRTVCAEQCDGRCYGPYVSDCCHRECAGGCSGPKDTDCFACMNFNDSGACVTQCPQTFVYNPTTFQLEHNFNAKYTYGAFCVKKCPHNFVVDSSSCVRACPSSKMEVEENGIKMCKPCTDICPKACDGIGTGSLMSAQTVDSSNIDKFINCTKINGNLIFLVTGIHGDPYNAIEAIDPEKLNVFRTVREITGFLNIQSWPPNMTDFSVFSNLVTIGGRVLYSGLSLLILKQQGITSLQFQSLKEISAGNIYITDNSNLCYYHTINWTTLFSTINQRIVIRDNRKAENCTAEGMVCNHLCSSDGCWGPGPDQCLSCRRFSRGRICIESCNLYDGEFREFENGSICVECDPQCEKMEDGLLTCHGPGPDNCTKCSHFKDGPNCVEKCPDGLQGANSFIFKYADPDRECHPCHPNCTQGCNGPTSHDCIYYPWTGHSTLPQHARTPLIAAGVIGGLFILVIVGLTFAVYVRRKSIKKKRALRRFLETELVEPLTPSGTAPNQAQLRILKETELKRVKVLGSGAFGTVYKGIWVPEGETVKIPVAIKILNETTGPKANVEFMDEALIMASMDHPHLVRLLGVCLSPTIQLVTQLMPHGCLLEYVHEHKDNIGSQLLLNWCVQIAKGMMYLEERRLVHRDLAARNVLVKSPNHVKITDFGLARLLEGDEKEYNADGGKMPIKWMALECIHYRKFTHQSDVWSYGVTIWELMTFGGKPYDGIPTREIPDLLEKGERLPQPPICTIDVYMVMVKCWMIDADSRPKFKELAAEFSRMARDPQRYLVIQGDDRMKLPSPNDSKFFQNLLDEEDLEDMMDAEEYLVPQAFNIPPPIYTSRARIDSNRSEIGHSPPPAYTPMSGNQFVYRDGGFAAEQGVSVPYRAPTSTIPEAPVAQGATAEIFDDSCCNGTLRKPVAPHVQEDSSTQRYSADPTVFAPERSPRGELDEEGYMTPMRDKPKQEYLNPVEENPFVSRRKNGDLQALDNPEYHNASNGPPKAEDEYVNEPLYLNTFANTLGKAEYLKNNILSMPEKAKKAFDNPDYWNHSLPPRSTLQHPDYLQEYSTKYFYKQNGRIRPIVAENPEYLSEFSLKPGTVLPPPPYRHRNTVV

[14] = molecular target: Receptor tyrosine-protein kinase erbB-4 (Homo sapiens) (UniProt Q15303); conditions: at 10 µM
[15] = molecular target: Focal adhesion kinase 1 (Homo sapiens) (UniProt Q05397); conditions: at 1 µM
Sequence of Focal adhesion kinase 1 (Homo sapiens) (Q05397 2-1052 limits assumed): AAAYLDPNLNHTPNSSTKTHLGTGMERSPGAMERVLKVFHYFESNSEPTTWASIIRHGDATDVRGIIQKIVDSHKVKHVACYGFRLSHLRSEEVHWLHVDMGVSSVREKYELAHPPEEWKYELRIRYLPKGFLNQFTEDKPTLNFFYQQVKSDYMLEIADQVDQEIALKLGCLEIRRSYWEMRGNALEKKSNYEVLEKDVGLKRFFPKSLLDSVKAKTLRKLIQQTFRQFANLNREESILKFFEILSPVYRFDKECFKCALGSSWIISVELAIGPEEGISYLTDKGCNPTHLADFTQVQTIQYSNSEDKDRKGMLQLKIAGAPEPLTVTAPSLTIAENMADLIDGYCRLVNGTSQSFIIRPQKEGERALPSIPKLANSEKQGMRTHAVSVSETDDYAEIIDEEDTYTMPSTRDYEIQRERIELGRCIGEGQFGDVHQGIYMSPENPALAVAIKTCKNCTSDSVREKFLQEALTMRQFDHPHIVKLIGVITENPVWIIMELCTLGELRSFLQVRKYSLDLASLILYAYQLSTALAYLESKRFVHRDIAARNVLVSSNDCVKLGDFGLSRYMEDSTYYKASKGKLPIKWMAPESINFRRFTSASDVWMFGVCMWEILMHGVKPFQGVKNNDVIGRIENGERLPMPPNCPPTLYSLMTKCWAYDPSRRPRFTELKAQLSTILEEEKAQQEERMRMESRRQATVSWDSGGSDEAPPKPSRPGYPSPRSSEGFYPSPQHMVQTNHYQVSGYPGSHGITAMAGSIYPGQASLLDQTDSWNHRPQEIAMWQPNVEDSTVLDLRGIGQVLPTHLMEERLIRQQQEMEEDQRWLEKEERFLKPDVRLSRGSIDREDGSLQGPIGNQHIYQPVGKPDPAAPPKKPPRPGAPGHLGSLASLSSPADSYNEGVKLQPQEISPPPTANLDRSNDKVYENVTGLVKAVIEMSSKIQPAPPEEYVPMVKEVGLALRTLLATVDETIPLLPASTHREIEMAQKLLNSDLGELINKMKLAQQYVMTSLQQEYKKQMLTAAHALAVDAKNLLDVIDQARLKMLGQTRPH

For `Nc1ncnc2[nH]nc(Nc3ccc(F)cc3)c12`, the residual activity [1] was 42%, the residual activity [2] was 111% and the residual activity [3] was 77%. For the same molecule, the residual activity [4] was 82%, the residual activity [5] was 34% and the residual activity [6] was 105%. The residual activity [7] was 43%, the residual activity [8] was 9% and the residual activity [9] was 123% (inactive). It also gave a residual activity [10] of 107%, a residual activity [11] of 42% and a residual activity [12] of 6%. For the same molecule, the residual activity [13] was 18%, the residual activity [14] was 11% and the residual activity [15] was 109%.
